Several values for one entry are separate records, joined by “and”; a condition that tells them apart may be missing. Equal entries are not always repeated. Records with an inconclusive call do not appear. Activity calls are given as the source filed them. Rule for the calls: active = hit-call score of the fitted dose curve at least 0.9, where 1 is the maximum; inconclusive = response in the unintended direction; inactive = score below 0.9.
Tests used:
[1] = target: human Adrenergic, Beta 3 Receptor (Adrb3), ADRB3 (gene 155) (UniProt P13945); experiment: NVS_GPCR_hAdrb3: NovaScreen (NVS) G Protein-Coupled Receptor Assay for human Adrenergic, Beta 3 Receptor (Adrb3) (AID 2283262)
Chain of human Adrenergic, Beta 3 Receptor (Adrb3), ADRB3 (gene 155) (P13945 whole entry, looked up): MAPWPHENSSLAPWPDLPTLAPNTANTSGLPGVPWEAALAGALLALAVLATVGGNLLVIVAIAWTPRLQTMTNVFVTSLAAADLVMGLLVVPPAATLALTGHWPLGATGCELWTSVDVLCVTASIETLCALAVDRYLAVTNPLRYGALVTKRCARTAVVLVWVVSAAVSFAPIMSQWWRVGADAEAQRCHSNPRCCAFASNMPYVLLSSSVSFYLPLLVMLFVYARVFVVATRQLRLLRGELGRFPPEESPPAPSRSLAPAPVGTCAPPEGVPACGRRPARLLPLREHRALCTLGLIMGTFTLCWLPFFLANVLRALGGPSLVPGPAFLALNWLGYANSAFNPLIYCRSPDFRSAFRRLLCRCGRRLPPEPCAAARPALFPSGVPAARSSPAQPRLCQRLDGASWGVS
Summary of the method: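 Membranes from SK-N-MC cells pretreated with isoproterenol and 8-bromo-cAMP were used in a radioligand competitive displacement binding assay. Binding was read by filter-based scintillation counting 1 hour after dosing. Primary screening was in duplicate at 25 uM, with concentration series in follow-up.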

[2] = target: human Dopamine Receptor D2 (DRD2), DRD2 (gene 1813) (UniProt P14416); experiment: NVS_GPCR_hDRD2s: NovaScreen (NVS) G Protein-Coupled Receptor Assay for human Dopamine Receptor D2 (DRD2) (AID 2283266)
Chain of human Dopamine Receptor D2 (DRD2), DRD2 (gene 1813) (P14416 whole entry, looked up): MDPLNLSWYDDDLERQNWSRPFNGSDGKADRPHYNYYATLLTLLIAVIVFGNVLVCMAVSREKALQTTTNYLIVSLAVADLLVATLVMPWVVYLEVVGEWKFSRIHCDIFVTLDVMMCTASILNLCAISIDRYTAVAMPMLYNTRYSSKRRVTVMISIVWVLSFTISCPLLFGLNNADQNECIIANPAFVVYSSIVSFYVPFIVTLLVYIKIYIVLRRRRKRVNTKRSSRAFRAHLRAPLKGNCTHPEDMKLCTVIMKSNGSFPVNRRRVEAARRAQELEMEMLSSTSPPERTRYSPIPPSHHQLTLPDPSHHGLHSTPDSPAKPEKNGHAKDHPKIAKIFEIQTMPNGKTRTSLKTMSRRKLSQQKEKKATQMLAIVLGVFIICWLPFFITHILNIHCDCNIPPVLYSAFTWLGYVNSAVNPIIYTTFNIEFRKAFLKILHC
Summary of the method: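 Radioligand displacement used human DRD2 membranes extracted from CHO cells and was read by filter-based scintillation counting after 1.5 hours. Primary screening was in duplicate at 25 uM. Loss of signal versus DMSO was fitted, with concentration series in follow-up.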

[3] = target: human Histamine 1 Receptor (H1), HRH1 (gene 3269) (UniProt P35367); experiment: NVS_GPCR_hH1: NovaScreen (NVS) G Protein-Coupled Receptor Assay for human Histamine 1 Receptor (H1) (AID 2283268)
Chain of human Histamine 1 Receptor (H1), HRH1 (gene 3269) (P35367 whole entry, looked up): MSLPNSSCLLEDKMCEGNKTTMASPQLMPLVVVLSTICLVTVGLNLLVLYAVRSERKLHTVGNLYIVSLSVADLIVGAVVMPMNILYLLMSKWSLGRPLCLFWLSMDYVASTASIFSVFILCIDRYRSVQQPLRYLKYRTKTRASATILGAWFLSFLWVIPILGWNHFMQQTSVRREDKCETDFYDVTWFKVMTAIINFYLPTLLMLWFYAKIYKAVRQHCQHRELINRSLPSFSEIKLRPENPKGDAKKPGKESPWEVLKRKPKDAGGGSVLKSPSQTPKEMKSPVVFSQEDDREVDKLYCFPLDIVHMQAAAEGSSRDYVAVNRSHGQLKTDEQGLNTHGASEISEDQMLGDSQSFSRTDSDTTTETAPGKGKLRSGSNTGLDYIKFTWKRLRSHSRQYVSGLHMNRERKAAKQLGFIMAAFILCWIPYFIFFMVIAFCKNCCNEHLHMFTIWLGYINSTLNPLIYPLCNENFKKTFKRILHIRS
Summary of the method: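 Cell-free radioligand displacement at human H1 receptor, 1 h, filter scintillation counting; primary screen 25 uM in duplicate, hits in concentration series; loss of binding fitted vs DMSO.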

[4] = target: Muscarinic acetylcholine receptor M1 (Homo sapiens) (UniProt P11229); experiment: NVS_GPCR_hM1: NovaScreen (NVS) G Protein-Coupled Receptor Assay for human Muscarinic, M1 Receptor (AID 2283270)
Chain of Muscarinic acetylcholine receptor M1 (Homo sapiens) (P11229 whole entry, looked up): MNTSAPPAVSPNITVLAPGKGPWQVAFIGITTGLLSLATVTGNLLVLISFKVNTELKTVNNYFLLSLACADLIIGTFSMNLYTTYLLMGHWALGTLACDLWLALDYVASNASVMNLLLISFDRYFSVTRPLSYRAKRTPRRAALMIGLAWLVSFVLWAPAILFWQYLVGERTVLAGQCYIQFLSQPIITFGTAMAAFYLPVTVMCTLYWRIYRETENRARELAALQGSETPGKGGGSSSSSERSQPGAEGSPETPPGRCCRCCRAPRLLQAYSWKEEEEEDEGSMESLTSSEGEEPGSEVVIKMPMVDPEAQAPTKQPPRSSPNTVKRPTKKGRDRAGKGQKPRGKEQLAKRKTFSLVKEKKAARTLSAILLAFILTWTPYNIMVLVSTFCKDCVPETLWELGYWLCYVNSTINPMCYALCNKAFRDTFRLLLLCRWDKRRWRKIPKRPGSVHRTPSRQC
Summary of the method: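 Cell-free radioligand displacement using membrane protein extracted from CHO cells, read by filter-based scintillation counting 1 h after dosing. Loss of bound signal fitted versus DMSO; primary screen single concentration 25 uM in duplicate, actives followed by concentration series.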

[5] = target: human Dopamine Receptor D4.4 (DRD4.4), DRD4 (gene 1815) (UniProt P21917); experiment: NVS_GPCR_hDRD4.4: NovaScreen (NVS) G Protein-Coupled Receptor Assay for human Dopamine Receptor D4.4 (DRD4.4) (AID 2283264)
Chain of human Dopamine Receptor D4.4 (DRD4.4), DRD4 (gene 1815) (P21917 whole entry, looked up): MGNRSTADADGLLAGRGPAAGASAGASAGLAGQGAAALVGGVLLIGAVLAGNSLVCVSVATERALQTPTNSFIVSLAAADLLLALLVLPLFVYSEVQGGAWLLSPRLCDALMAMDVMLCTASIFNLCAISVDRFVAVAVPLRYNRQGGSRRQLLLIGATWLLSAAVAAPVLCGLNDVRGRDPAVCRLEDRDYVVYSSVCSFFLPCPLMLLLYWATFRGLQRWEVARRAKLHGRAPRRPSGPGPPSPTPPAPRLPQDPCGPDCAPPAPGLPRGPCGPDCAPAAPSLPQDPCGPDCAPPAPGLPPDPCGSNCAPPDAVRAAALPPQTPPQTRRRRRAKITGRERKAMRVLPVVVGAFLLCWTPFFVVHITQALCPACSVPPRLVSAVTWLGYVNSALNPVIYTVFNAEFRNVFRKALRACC
Experimental: NVS_GPCR_hDRD4.4 is a biochemical, single-readout assay that uses extracted gene-proteins from CHO in a cell-free assay. Measurements were taken 1 hour after chemical dosing in a 96-well plate.NVS_GPCR_hDRD4.4 is one of one assay component(s) measured or calculated from the NVS_GPCR_hDRD4.4 assay. It is designed to make measurements of radioligand binding, a form of binding reporter, as detected with scintillation counting signals by Filter-based radiodetection technology.Data from the assay component NVS_GPCR_hDRD4.4 was analyzed into 1 assay endpoint. This assay endpoint, NVS_GPCR_hDRD4.4, was analyzed in the positive analysis fitting direction relative to DMSO as the negative control and baseline of activity. Using a type of binding reporter, loss-of-signal activity can be used to understand changes in the binding as they relate to the gene DRD4. Furthermore, this assay endpoint can be referred to as a primary readout, because the performed assay has only produced 1 assay endpoint. To generalize the intended target to other relatable targets, this assay endpoint is annotated to the gpcr intended target family, where the subfamily is rhodopsin-like receptor.
Binding assays used specific radioligands (tritiated, iodinated) with non-radioactive competitive displacement ligands in agonist or antagonist protocols (as indicated) and various reference compounds and inhibitors to titrate specific binding to receptors and transporters. Most enzyme assays (CYPs, kinases, phosphatases, proteases, HDACs) used recombinant protein and specific substrates (fluorescence mostly, some colorimetric and radioactive) and inhibitors, followed by a biochemical separation of substrate and product. All assays for the biochemical HTS were initially run in duplicate at a single concentration (10 uM for CYP450 assays and 25 uM for all others). […] Each assay was run with positive and negative controls, and concurrent controls on every plate. The follow-up (secondary) screen tested active chemical-pairs in concentration series, as well as a few additional assays not tested in the primary screen, some selected negative inactives, and several cases re-run in the concentration series for confirmatory purposes.

[6] = target: D(1A) dopamine receptor (Homo sapiens) (UniProt P21728); experiment: NVS_GPCR_hDRD1: NovaScreen (NVS) G Protein-Coupled Receptor Assay for human Dopamine Receptor D1 (DRD1) (AID 2283269)
Chain of D(1A) dopamine receptor (Homo sapiens) (P21728 whole entry, looked up): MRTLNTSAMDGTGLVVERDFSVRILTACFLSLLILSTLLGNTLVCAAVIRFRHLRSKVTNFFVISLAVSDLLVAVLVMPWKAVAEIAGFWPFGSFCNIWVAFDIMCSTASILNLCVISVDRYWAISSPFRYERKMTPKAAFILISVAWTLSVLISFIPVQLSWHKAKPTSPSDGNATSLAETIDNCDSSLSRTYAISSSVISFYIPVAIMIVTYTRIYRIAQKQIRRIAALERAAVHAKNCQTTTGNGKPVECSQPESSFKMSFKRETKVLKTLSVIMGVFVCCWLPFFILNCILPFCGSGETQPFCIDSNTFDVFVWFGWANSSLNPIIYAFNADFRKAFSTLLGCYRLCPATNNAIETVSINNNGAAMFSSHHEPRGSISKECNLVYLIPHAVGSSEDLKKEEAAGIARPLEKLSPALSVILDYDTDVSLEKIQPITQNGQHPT
Summary of the method: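 Extracted HEK293 DRD1 is incubated 1 h with compound and a tritiated or iodinated radioligand, then filtered and counted. Screening runs 25 uM in duplicate with on-plate positive and negative controls.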

[7] = target: human Leukotriene B4 Receptor 1 (LTB4-BLT1), LTB4R (gene 1241) (UniProt Q15722); experiment: NVS_GPCR_hLTB4_BLT1: NovaScreen (NVS) G Protein-Coupled Receptor Assay for human Leukotriene B4 Receptor 1 (LTB4-BLT1) (AID 2283271)
Chain of human Leukotriene B4 Receptor 1 (LTB4-BLT1), LTB4R (gene 1241) (Q15722 whole entry, looked up): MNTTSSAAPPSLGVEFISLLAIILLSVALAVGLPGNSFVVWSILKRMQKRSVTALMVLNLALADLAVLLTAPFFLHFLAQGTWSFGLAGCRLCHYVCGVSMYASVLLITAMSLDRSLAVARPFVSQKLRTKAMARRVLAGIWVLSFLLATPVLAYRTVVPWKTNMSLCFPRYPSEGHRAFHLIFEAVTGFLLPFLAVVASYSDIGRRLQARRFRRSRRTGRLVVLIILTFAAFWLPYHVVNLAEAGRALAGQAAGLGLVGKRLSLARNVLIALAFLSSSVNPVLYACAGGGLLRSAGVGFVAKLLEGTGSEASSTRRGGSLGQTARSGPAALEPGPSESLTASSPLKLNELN
Summary of the method: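 Radioligand displacement binding on receptor extracted from human neutrophils, cell-free, 1 h after dosing; filter-based scintillation counting. Primary screen in duplicate at 25 uM, actives retested in concentration-response up to 50 uM; loss of signal versus DMSO.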

[8] = target: Type-1 angiotensin II receptor (Homo sapiens) (UniProt P30556); experiment: NVS_GPCR_hAT1: NovaScreen (NVS) G Protein-Coupled Receptor Assay for human Angiotensin II receptor type 1 (AT1) (AID 2283263)
Chain of Type-1 angiotensin II receptor (Homo sapiens) (P30556 whole entry, looked up): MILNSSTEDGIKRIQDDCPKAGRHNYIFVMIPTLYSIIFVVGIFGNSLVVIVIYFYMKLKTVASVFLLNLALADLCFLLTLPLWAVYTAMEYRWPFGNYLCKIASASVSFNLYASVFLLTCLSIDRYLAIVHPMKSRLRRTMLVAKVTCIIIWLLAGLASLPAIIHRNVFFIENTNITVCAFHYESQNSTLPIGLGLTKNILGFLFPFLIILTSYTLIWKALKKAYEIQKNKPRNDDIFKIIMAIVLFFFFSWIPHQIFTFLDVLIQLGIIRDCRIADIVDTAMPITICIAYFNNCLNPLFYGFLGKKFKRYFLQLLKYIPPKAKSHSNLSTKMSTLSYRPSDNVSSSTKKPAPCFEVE
Summary of the method: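 Membranes from KAN-TS cells; radioligand competitive displacement, 3 h, filtration and scintillation counting. Single-point duplicate screen at 25 uM, then concentration-response up to 50 uM for hits; loss of signal fitted versus DMSO.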

[9] = target: human Endothelin Receptor Type A (ETA), EDNRA (gene 1909) (UniProt P25101); experiment: NVS_GPCR_hETA: NovaScreen (NVS) G Protein-Coupled Receptor Assay for human Endothelin Receptor Type A (ETA) (AID 2283265)
Chain of human Endothelin Receptor Type A (ETA), EDNRA (gene 1909) (P25101 whole entry, looked up): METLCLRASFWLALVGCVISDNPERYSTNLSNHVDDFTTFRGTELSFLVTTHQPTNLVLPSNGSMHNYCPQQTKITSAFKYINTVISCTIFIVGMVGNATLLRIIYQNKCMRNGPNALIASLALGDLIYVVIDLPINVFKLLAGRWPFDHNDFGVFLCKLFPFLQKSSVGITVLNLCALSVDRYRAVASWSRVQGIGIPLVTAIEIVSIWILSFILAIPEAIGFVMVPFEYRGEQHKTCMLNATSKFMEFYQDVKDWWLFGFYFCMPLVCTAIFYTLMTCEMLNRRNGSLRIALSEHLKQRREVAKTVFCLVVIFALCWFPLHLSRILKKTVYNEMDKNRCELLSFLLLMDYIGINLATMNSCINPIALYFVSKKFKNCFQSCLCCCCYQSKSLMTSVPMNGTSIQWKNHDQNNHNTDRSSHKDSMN
Summary of the method: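 Cell-free radioligand displacement using SH-SY5Y-derived protein, 3 h incubation, filter-based scintillation counting. Primary screen in duplicate at 25 uM; actives then run in concentration-response up to 50 uM; loss of binding fitted versus DMSO.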

[10] = target: human Endothelin Receptor Type B (ETB), EDNRB (gene 1910) (UniProt P24530); experiment: NVS_GPCR_hETB: NovaScreen (NVS) G Protein-Coupled Receptor Assay for human Endothelin Receptor Type B (ETB) (AID 2283267)
Chain of human Endothelin Receptor Type B (ETB), EDNRB (gene 1910) (P24530 whole entry, looked up): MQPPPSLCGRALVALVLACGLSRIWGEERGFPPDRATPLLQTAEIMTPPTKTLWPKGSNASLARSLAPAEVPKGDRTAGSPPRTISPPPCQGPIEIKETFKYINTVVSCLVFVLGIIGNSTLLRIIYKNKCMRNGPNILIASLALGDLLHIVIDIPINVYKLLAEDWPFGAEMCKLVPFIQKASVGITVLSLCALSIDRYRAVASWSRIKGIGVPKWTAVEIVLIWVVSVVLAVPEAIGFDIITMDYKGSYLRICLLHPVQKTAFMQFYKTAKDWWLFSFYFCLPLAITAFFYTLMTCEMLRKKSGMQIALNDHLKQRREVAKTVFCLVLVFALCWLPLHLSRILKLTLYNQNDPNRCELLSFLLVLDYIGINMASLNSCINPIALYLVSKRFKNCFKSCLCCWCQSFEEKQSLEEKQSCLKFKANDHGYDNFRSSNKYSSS
Summary of the method: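 Human astrocytoma cell membranes; radioligand competitive binding read by filter scintillation counting 4 hours after dosing. Single-concentration duplicate screen at 25 uM, then singleton concentration-response up to 50 uM; loss of signal versus DMSO.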

**Q.** How did the outcome [1] turn out when `CCC(=O)C(CC(C)N(C)C)(c1ccccc1)c1ccccc1` (stereo unspecified) was run?
**A.** inactive

**Q.** What about the AC50 [2] of the same compound?
**A.** 5.6 µM (active)

**Q.** And the AC50 [3]?
**A.** 7.25 µM (active)

**Q.** And the AC50 [4]?
**A.** 6.92 µM (active)

**Q.** Which AC50 [5] does the source give for `COc1cc(-c2ccc(N)c(OC)c2)ccc1N` here?
**A.** 16.7 µM (active)

**Q.** What about the AC50 [2] of the same compound?
**A.** 5.28 µM (active) and 9.98 µM (active)

**Q.** `O=C1C2(Cl)C3(Cl)C4(Cl)C(Cl)(Cl)C5(Cl)C3(Cl)C1(Cl)C5(Cl)C24Cl` (stereo unspecified) was tested. Which outcome [6] did it give?
**A.** inactive

**Q.** How did the outcome [7] turn out when `CC(C)(C)c1cc(O)ccc1O` was run?
**A.** inactive

**Q.** For `CC(C)(C)CC(C)(C)c1ccc(O)cc1`, which outcome [4] is on record?
**A.** inactive

**Q.** Which outcome [6] does the source give for `O=C(c1ccccc1)C(Cl)Cl` here?
**A.** inactive

**Q.** `Nc1cccc2ccccc12` was tested. Which AC50 [6] did it give?
**A.** 37.8 µM (active)

**Q.** For `CCOC(=O)/C=C(C)/C=C/C[C@@H](C)CCCC(C)C`, which AC50 [6] is on record?
**A.** 32.1 µM (active)

**Q.** `C=C(C)C(=O)[O][Sn]([CH2]CCC)([CH2]CCC)[CH2]CCC` was tested. Which AC50 [1] did it give?
**A.** 25 µM (active)

**Q.** And the AC50 [8]?
**A.** 2.23 µM (active)

**Q.** And the AC50 [5]?
**A.** 1.75 µM (active)

**Q.** What about the AC50 [9] of the same compound?
**A.** 0.697 µM (active)

**Q.** What about the AC50 [2] of the same compound?
**A.** 0.363 µM (active)

**Q.** What about the AC50 [10] of the same compound?
**A.** 14.8 µM (active)

**Q.** And the AC50 [3]?
**A.** 1.96 µM (active)

**Q.** And the AC50 [6]?
**A.** 0.326 µM (active)

**Q.** What about the AC50 [4] of the same compound?
**A.** 1.9 µM (active)

**Q.** `CCN1CCC2(CC1)COc1cc3c(cc12)N(C(=O)c1ccc(-c2ccc(-c4nnc(C)o4)cc2C)cc1)CC3` was tested. Which outcome [1] did it give?
**A.** inactive

**Q.** And the outcome [5]?
**A.** inactive

**Q.** And the AC50 [3]?
**A.** 32.2 µM (active)

**Q.** What about the AC50 [6] of the same compound?
**A.** 5.49 µM (active)

**Q.** What about the AC50 [4] of the same compound?
**A.** 0.646 µM (active)

**Q.** Which AC50 [1] does the source give for `CC(=O)[O][Hg][c]1ccccc1` here?
**A.** 6.02 µM (active)

**Q.** What about the AC50 [8] of the same compound?
**A.** 15.1 µM (active)

**Q.** And the AC50 [5]?
**A.** 0.794 µM (active)

**Q.** What about the AC50 [9] of the same compound?
**A.** 1.07 µM (active)

**Q.** And the AC50 [2]?
**A.** 0.428 µM (active)

**Q.** And the AC50 [3]?
**A.** 1.18 µM (active)

**Q.** What about the AC50 [6] of the same compound?
**A.** 0.104 µM (active)

**Q.** What about the AC50 [4] of the same compound?
**A.** 1.39 µM (active)

**Q.** What about the AC50 [7] of the same compound?
**A.** 21 µM (active)

**Q.** For `CN(C)N=O`, which outcome [1] is on record?
**A.** inactive

**Q.** What does the source list for `O=C(O)C(F)(F)C(F)(F)C(F)(F)C(F)(F)C(F)(F)C(F)(F)C(F)(F)C(F)(F)C(F)(F)C(F)(F)F`?
**A.** AC50 [2]: 11 µM (active); outcome [6]: inactive; AC50 [7]: 33.4 µM (active)

**Q.** `CCOP(=S)(OCC)SCSP(=S)(OCC)OCC` was tested. Which outcome [2] did it give?
**A.** inactive

**Q.** How did the outcome [6] turn out when `Oc1c(I)cc(I)cc1I` was run?
**A.** inactive
